{"source": "PubChem BioAssay (NCATS)", "note": "“And” between values parts separate entries of the source, which are not always exact repeats. Identical values can stand only once. Results filed as inconclusive are left out. Unmarked numbers belong to inactive results. The source made the active and inactive calls. The call rests on the fitted dose curve; in most records, active means well fitted cell-killing curve with a large enough effect; inconclusive means small, poorly fitted or top-dose-only effect, or effect the other way; inactive means no such curve, though single readings can be large or run the other way. Potency means the concentration at half of the fitted maximal effect."}
{"test": "Viability qHTS for spleen associated tyrosine kinase inhibitor (SYKi) naive MV4-11 cells (AID 1963823); further: nearly all actives have a fitted effect of over 40% in size", "conditions": "MV4-11 AML viability, CellTiter-Glo luminescence, 72 h; series mostly up to 45 µM; viability (% of control): at the top concentration", "from_the_text": "Department of Medicine, Hematology/Oncology\nUniversity Hospital Frankfurt, Germany.\nTrials have shown promising clinical activity of the selective SYK inhibitor entospletinib in patients with high expressing HOXA9/MEIS1 acute leukemias. As the development of resistance mechanisms is a common problem in the use of targeted drugs, we performed a chemical library screen to identify drug sensitivities in SYK inhibitor resistant AML cells. […] Glucocorticoids are potent immunosuppressants which work in part by inhibiting the transcription of cytokine genes.\nDescribed herein is a viability screen to look for activity in the SYK inhibitor naive cell line against four NCATS compound libraries (MIPE 5.0, NPC, NPACT, and Kinase) totaling 11372 compounds. Active hits were reacquired for confirmation and further secondary assay testing.\nSEQUENCE No. (e.g., 1, 2, 3, etc.); […] (e.g., Cells, Incubation, Reagent, etc.); VALUE; DESCRIPTION.\n1; Media; 2uL; white, solid-bottom Corning assay plate.\n2; Compounds; 23nL; Echo acoustic dispenser.\n3; Cell; 5uL; 500 cells per well.\n4: Incubation; 72hr; 37 C, 5% CO2, 95% humidity.\n5; Reagent; 3uL; CellTiter-Glo reagent (Promega).\n6; Incubation; 10min; room temperature.\n7; Detection; Luminescence; ViewLux plate reader (PerkinElmer).\nNOTES (numbers refer to Sequence numbers above\n1. Quantitative high-throughput screening (qHTS) of small molecule compounds was conducted on naive SYKi MV4-11 cell line.\n2. Twenty-three nanoliter of small molecule compounds were added to each assay plates using the Echo acoustic dispenser (Beckman Coulter).\n3. Cells were seeded into the assay plates at a final density of 500 cells in 5uL of media per well using the Multi-drop Combi dispenser.\n4. Plates were covered with stainless steel gasketed lids and incubated for 72 hours at standard cell culture conditions.\n5. Viability was assessed by adding 3uL of CellTiter-Glo detection reagent (Promega).\n6. Plates were covered with gasket lids and incubated for 10 minutes at room temperature.\n7. Luminescence was measured on a ViewLux plate reader (PerkinElmer)."}
{"smiles": "C[C@]12C=CC(=O)C=C1[C@@H](F)C[C@@H]1[C@@H]2[C@@H](O)C[C@@]2(C)[C@H]1CC[C@]2(O)C(=O)CO", "viability (% of control)": "113%"}
{"smiles": "CN(C)C1CCN(C(=O)c2ccc(NC(=O)Nc3ccc(-c4nc(N5CCOCC5)nc(N5CCOCC5)n4)cc3)cc2)CC1", "Potency": "0.0146 µM (active)"}
{"smiles": "CC(C)CC(=O)NCCn1cc(C(=O)O)c(=O)cc1C(O)c1ccccc1", "note": "(stereo not given)", "viability (% of control)": "69%"}
{"smiles": "COc1ccc2cc(C(C)C(=O)Oc3ccc(C(N)=S)cc3)ccc2c1", "note": "(stereo not given)", "viability (% of control)": "73.3%"}
{"smiles": "Nc1ncnc2c1ncn2[C@@H]1O[C@H](CO)[C@@H](O)[C@@H]1O", "viability (% of control)": "80.4%"}
{"smiles": "CC(C)(C)C(=O)OCOC(=O)C1N2C(=O)CC2S(=O)(=O)C1(C)C", "note": "(stereo not given)", "viability (% of control)": "79.3%"}
{"smiles": "NC[C@H]1O[C@H](O[C@H]2[C@H](O)[C@@H](O[C@H]3O[C@H](CO)[C@@H](O)[C@H](N)[C@H]3O)[C@H](N)C[C@@H]2N)[C@H](N)[C@@H](O)[C@@H]1O", "viability (% of control)": "100% [at 17.3 µM]"}
{"smiles": "COc1ccc(C(=O)N2CCN(CC(=O)N3CCOCC3)CC2)cc1", "viability (% of control)": "93.1%"}
{"smiles": "CC(C)(O)c1ccn2c(-c3ccc(F)c(-c4ccc(F)cc4C#N)c3)cnc2c1F", "Potency": "9.2 µM (active)"}
{"smiles": "CC1(C)CC[C@]2(C(=O)O[C@@H]3O[C@H](CO)[C@@H](O)[C@H](O)[C@H]3O)CC[C@]3(C)C(=CCC4[C@@]5(C)C[C@H](O)[C@H](O[C@@H]6O[C@H](C(=O)O)[C@@H](O)[C@H](O)[C@H]6O)[C@@](C)(CO)C5CC[C@]43C)C2C1", "note": "(stereo not given in full)", "viability (% of control)": "24.2% [at 9.25 µM]"}
{"smiles": "COC(=O)C(C)C1CCC2(C)C(=O)C=CC(C)(O)C2C1O", "note": "(stereo not given)", "viability (% of control)": "78.7%"}
{"smiles": "CC(C)=CCc1cc(O[C@@H]2O[C@H](CO[C@@H]3OC[C@](O)(CO)[C@H]3O)[C@@H](O)[C@H](O)[C@H]2O)ccc1O", "viability (% of control)": "99.1% [at 17.3 µM]"}
{"smiles": "C=C1C(=O)OC2/C=C(/C)C3=CC(=O)C(C)(CC(OC(=O)/C(C)=C/COC(C)=O)C12)O3", "note": "(stereo not given)", "Potency": "0.893 µM (active)"}
{"smiles": "O=C1NC(=O)[C@@]2(CCOc3ccc(F)cc32)N1", "viability (% of control)": "71.5%"}
{"smiles": "CC(C)(C)CC(C)(C)c1ccc(OCCOCC[N+](C)(C)Cc2ccccc2)cc1", "Potency": "2.37 µM (active) and 1.16 µM (active)"}
{"smiles": "O=C1NC(=O)/C(=C/c2ccc3nccc(-c4ccncc4)c3c2)S1", "Potency": "461 nM (active) and 372 nM (active)"}
{"smiles": "O=c1ccn(C2OC(CO)C(O)C2O)c(=O)[nH]1", "note": "(stereo not given)", "viability (% of control)": "79.6%"}
{"smiles": "CC1=C(C(=O)O)N2C(=O)[C@@H](NC(=O)[C@H](N)c3ccccc3)[C@H]2SC1", "viability (% of control)": "93.8%"}
{"smiles": "COC1CC(=O)C23C(=O)NC(CC(C)C)C2C(C)C(C)=CC3/C=C(\\C)CCC(O)C1O", "note": "(stereo not given)", "Potency": "1.42 µM (active)"}
{"smiles": "CNC(=O)[C@H]1O[C@@H](n2cnc3c(NCc4cccc(I)c4)nc(Cl)nc32)[C@H](O)[C@@H]1O", "Potency": "14.8 µM (active)"}
{"smiles": "COc1cc(N2CCC(N3CCN(C)CC3)CC2)ccc1Nc1ncnc(Nc2ccccc2S(=O)(=O)C(C)C)n1", "Potency": "1.16 µM (active) and 1.32 µM (active)"}
{"smiles": "CCCCC(CC)COC(=O)c1ccccc1O", "note": "(stereo not given)", "Potency": "0.596 µM (active)"}
{"smiles": "O=C1NC(=O)[C@@H](c2c[nH]c3ccccc23)[C@H]1c1cn2c3c(cccc13)CCC2", "Potency": "0.833 µM (active)"}
{"smiles": "COc1cc(Br)c(Nc2nc(-c3c(C)nc4ncccn34)cs2)c(Br)c1", "Potency": "1.16 µM (active)"}
{"smiles": "Cc1cn([C@@H]2C[C@@H](O)[C@H](CO)O2)c(=O)[nH]c1=O", "viability (% of control)": "82.9%"}
{"smiles": "O=C(/C=C/c1ccccc1)OCC1=CC[C@@H]2C(C(=O)O)=CO[C@@H](O[C@@H]3O[C@H](CO)[C@@H](O)[C@H](O)[C@H]3O)[C@H]12", "viability (% of control)": "75.8% [at 17.3 µM]"}
{"smiles": "COC(=O)c1ccc(OC)cc1O[C@@H]1O[C@H](CO[C@@H]2OC[C@@H](O)[C@H](O)[C@H]2O)[C@@H](O)[C@H](O)[C@H]1O", "viability (% of control)": "80.7% [at 17.3 µM]"}
{"smiles": "CCS(=O)(=O)c1cccc(-c2cc(C(=O)NC3CCN(C)CC3)c(C)c3[nH]c4ncc(C)cc4c23)c1", "Potency": "40.4 nM (active) and 59 nM (active)"}
{"smiles": "C/C=C/C=C/C=C/C(=O)O[C@@H]1C=C(CO)[C@](O)(CO)[C@@]2(C)CCCC(C)(C)[C@H]12", "Potency": "16.1 µM (active)"}
{"smiles": "CN1CCN(CCCN2c3ccccc3Sc3ccc(C(F)(F)F)cc32)CC1", "Potency": "11.9 µM (active) and 18.6 µM (active)"}
{"smiles": "C/C=C/C=C/[C@@H]1O[C@](O)([C@H](CC)C(=O)NC/C=C/C=C(\\C)[C@@H](OC)[C@@H](C)C2OC(/C=C/C=C/C=C(\\C)C(=O)c3c(O)cc[nH]c3=O)[C@H](O)[C@@H]2O)[C@H](O)[C@H](O)C1(C)C", "note": "(stereo not given in full)", "viability (% of control)": "89% [at 17.3 µM]"}
{"smiles": "Cc1nc2n(c(=O)c1CCN1CCC(c3noc4cc(F)ccc34)CC1)CCC[C@H]2O", "Potency": "inactive"}
{"smiles": "COc1c2c(c(C)c3c1C(=O)OC3)OC1(C)CC(O)C3(O)C(C)(C)OC(=O)CCC3(C)C1C2", "note": "(stereo not given)", "viability (% of control)": "65.4% [at 17.3 µM]"}
{"smiles": "CC(=O)Oc1cccc(O)c1", "viability (% of control)": "90.2%"}
{"smiles": "Cc1cc(N2CCN(C(=O)Oc3ccc(-c4ccccc4)cn3)CC2)c2ccccc2n1", "Potency": "6.51 µM (active)"}
{"smiles": "COc1cc(OC)cc(-c2ccc3c(-c4ccc(F)cc4)[nH]nc3n2)c1", "viability (% of control)": "87.5%"}
{"smiles": "COc1cc(C(=O)N2CCOCC2)cc(OC)c1OC", "viability (% of control)": "87.8%"}
{"smiles": "C[C@@H]1C[C@@H](O)[C@@]23CO[C@@H](O)[C@@H]2CCC[C@@H]3[C@@]12C[C@@H](c1ccoc1)OC2=O", "viability (% of control)": "74.1%"}
{"smiles": "Cc1cc(NC(=O)c2cccc(NC(=O)/C=C/CN(C)C)c2)ccc1Nc1nccc(-c2cccnc2)n1", "Potency": "2.06 µM (active)"}
{"smiles": "C=CC(=O)Nc1cccc(Sc2nc(Nc3ccc(N4CCN(C)CC4)cc3)ncc2Cl)c1", "Potency": "580 nM (active) and 590 nM (active)"}
